Screens deposited in PubChem by National Center for Advancing Translational Sciences (NCATS).
An excerpt weighted towards active compounds, which were near 2.1% of everything screened.
B2AR arrestin: beta2AR (human) beta-arrestin recruitment activity. P07550. beta-arrestin recruitment to beta2AR, cell-based reporter. Potency, µM (highest dose often 46.1 µM), for the others: top-dose activation, actives largely listed as activators. actives 0.02% (n = 330,000);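 further: potency means the concentration at half of the fitted maximal effect; 0% = DMSO controls and full agonism = EC100 isoproterenol or metaproterenol; nearly all actives have a fitted effect of over 65% in size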
uPA surface inh: cell surface uPA generation inhibition | cell surface uPA generation assay, qHTS | Potency, µM (top dose mostly 38.3 µM), for inactives: top-dose activity change, negative = inhibition, usual class: inhibitors | actives 0.31% (n = 330,000) | AID 540303; active means well fitted inhibition curve with a large enough effect; inconclusive means small, poorly fitted or top-dose-only effect; inactive means no such curve, though single readings can be large or run the other way; tested in mouse RAW 264.7 cells; further: potency means the concentration at half of the fitted maximal effect; on the % scale 0 is the no-effect control and ±100 the full control effect; nearly all actives have a fitted effect of over 55% in size
Giardia killer: Giardia lamblia killing; Giardia lamblia trophozoite viability; actives 0.15% (n = 340,000); activity change, % at 7.66 µM, hits read low; AID 540267; in the data active means activity change below about -80%; inconclusive means between about -30% and that limit;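 further: parasites exposed to compound for two days anaerobically before the ATP read; on the % scale 0 is the no-effect control and ±100 the full control effect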
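Luminescent ATP signal served as the viability read-out, measured 15-30 min after adding ATP detection reagent to trophozoites that had been incubated with compounds for 48 hrs at 37 deg C anaerobically at 100 cells/well.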
ClpP mod: qHTS Assay for Activators of ClpP | ATP-dependent Clp protease proteolytic subunit (Bacillus subtilis (strain 168)), P80244 | purified B. subtilis ClpP, FRET peptide cleavage, 20 min | Potency, µM (highest dose often 57.5 µM), for inactives: top-dose activity change, negative = active | actives 1.9% (n = 340,000) | AID 651965, 2013; active means well fitted falling curve with a large enough effect; inconclusive means small, poorly fitted or top-dose-only effect; inactive means no such curve, though single readings can be large or run the other way; further: potency means the concentration at half of the fitted maximal effect; the source files actives as falling curves though it sought activators and does not explain the sign; nearly all actives have a fitted effect of over 65% in size
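Purified B. subtilis ClpP, 10 microg/mL final in Tris/HCl pH8 with KCl, BSA, glycerol and Tween-20, cleaved an Abz/nitrotyrosine-quenched decapeptide. Fluorescence (ex 320, em 430) was read at 0 and 20 min at room temperature. Delta was normalized to 5.8 microM ADEP and DMSO/no-enzyme controls.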
p53 reactivator: re-activators of mutant p53; H1299 p53-A138V BP100-luciferase reporter, luminescence, 24 h; Potency, µM (top dose mostly 92.2 µM), inactives show at the highest dose activity change, positive = activation, actives largely listed as activators; actives 0.063% (n = 320,000); AID 504706; further: potency means the concentration at half of the fitted maximal effect; % of control where 0% means no effect; nearly all actives have a fitted effect of over 45% in size
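p53-null H1299 cells stably carrying temperature-sensitive p53-A138V and a BP100-luciferase reporter were pinned with compounds (4-point, 1:5 series) and held 24 hrs at 37 deg C. Luminescence was read 10 min after detection reagent.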
Mito fusion act: blocks mitochondrial division or promotes mitochondrial fusion. actives 0.23% (n = 320,000). Potency, µM (highest dose often 46.1 µM), for inactives: top-dose growth rescue (activation), hits mostly activators. S. cerevisiae fusion-defective mutant growth rescue, CellTiterGlo 48 h. AID 485298; further: potency means the concentration at half of the fitted maximal effect; % of control where 0% means no effect; nearly all actives have a fitted effect of over 45% in size
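Temperature-sensitive fusion-defective S. cerevisiae (e.g. fzo1-1, mgm1-5) were grown with compound in YPEG medium (3% ethanol, 3% glycerol) for 48 hours at 37C. Growth rescue was measured as viability by CellTiterGlo luminescence after 10 minutes at ambient.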
Starred values were filed as active, the others as inactive; ? = inconclusive; nt = no result given. Unless noted, the call rests on the fitted dose curve; in most records, active means well fitted curve in the direction sought with a large enough effect; inconclusive means small, poorly fitted or top-dose-only effect, or another doubt; inactive means no such curve, though single readings can be large; an effect the other way counts as inactive or inconclusive.

SMILES	B2AR arrestin	uPA surface inh	Giardia killer	ClpP mod	p53 reactivator	Mito fusion act
Cc1ccc2c(=O)cc(C(=O)Nc3sc4c(c3C(=O)NCC3CCCO3)CCCC4)oc2c1C (configuration not stated)	nt	nt	nt	1%	nt	nt
O=C(O)/C=C\C(=O)Nc1ccccc1C(=O)N1CCN(c2ccc(Cl)cc2)CC1	0%	5%	4	20µM*	-6%	0%
CC(C)CN(C(=O)COC(=O)c1ccccc1NCc1ccco1)c1c(N)n(Cc2ccccc2)c(=O)[nH]c1=O	0%	3%	0	28µM*	-3%	0%
CCC(C)(C)c1ccc(OCCCC[n+]2ccccc2)c(C(C)(C)CC)c1	0%	11µM*	4	1%	-9%	11%
Cc1nc2ccc(C(=O)OC(C)C(=O)c3c(C)[nH]c4ccccc34)cc2nc1C (configuration not stated)	nt	nt	nt	-1%	nt	nt
COc1ccc(S(=O)(=O)N(C)c2ccc(C(=O)Nc3ccccc3C(=O)N3CCOCC3)cc2)cc1	0%	1%	-21	-1%	1%	-2%
CCn1c(CSc2nc3ccccc3[nH]2)nc2cc(C(=O)O)ccc21	0%	1%	-3	35µM*	-1%	-4%
Brc1ccc(Nc2c3c(nc4nncn24)CCC3)cc1	nt	nt	nt	2%	nt	nt
CCC(CC)C(=O)Nc1c2c(nn1-c1ccc(OC)cc1)CS(=O)C2 (configuration not stated)	-1%	4%	0	2%	-1%	-4%
O=C(Nc1ccc(N2CCN(Cc3ccccc3F)CC2)cc1)c1ccccc1[N+](=O)[O-]	-1%	5%	-11	nt	-1%	1%
N#CC1=C(N)SC(N)=C(C#N)C1Cc1ccccc1	0%	-14%	-1	-22%	7%	4%
O=C(NNc1cccc(Cl)c1)c1cccnc1Cl	0%	-9%	0	1%	11%	22µM*
COc1ccc2[nH]c(=O)c(CN(Cc3ccco3)C(=O)c3ccccc3)cc2c1	0%	-3%	40	?	-5%	0%
COc1ccc(OCc2ccc(-c3nc(C#N)c(N4CCN(C)CC4)o3)o2)cc1	nt	nt	nt	28µM*	nt	nt
Cc1nc2c(ccc3nc(NC(=O)Cc4cccc5ccccc45)sc32)s1	-1%	-7%	8	-14%	4%	11µM*
COc1cccc(NC(=O)C(OC(=O)/C=C/c2ccc3c(c2)OCO3)c2ccccc2)c1 (configuration not stated)	0%	1%	23	32µM*	2%	0%
CC1CCN(C2=C(NS(=O)(=O)c3ccc(Cl)cc3)C(=O)c3ccccc3C2=O)CC1	0%	-1%	12	nt	15%	16µM*
COC(=O)c1cc(C)nc2c1c(C)nn2-c1ccccc1	0%	1%	1	-8%	?	8%
CCN1CCN(C(=O)c2cc(COc3ccc(F)c(F)c3)on2)[C@@H](C)C1=O	nt	nt	nt	0%	nt	nt
COc1ccc(CNCc2ccc3c(c2)n(C)c(=O)n3C)cc1	nt	nt	nt	0%	nt	nt
Cc1ccc(OC(=O)COc2ccccc2C)c(-n2nc3ccccc3n2)c1	-1%	-16%	-3	?	40µM*	8%
Nc1c(C(=O)Nc2ccccc2)sc2nc(-c3ccco3)ccc12	0%	0%	-11	16µM*	4%	2%
CCn1c(C)nc2cc(C(=O)NNS(=O)(=O)c3ccccc3F)ccc21	0%	0%	3	3.2µM*	?	2%
COc1cccc(-c2nc(SCC(=O)NCC3CCCO3)c(-c3ccc(Cl)cc3)[nH]2)c1 (configuration not stated)	nt	nt	nt	25µM*	nt	nt
c1cn2c(NC3CCCC3)c(-c3ccc(N4CCOCC4)cc3)nc2cn1	-1%	5.6µM*	?	-2%	?	1%
SMILES	B2AR arrestin	uPA surface inh	Giardia killer	ClpP mod	p53 reactivator	Mito fusion act
Nc1ccc(-c2nc3ccc(-c4nc5ccccc5o4)cc3[nH]2)cc1	-1%	-6%	-1	32%	0%	-4%
O=C(NCc1ccccn1)c1cc(-c2ccc(-c3ccccc3)cc2)nc2ccccc12	-1%	1.1µM*	?	4%	?	?
O=C(OCC(=O)N1CCCc2ccccc21)c1ccccc1NCCO	-1%	2%	-14	32µM*	-3%	-2%
Cc1cccc(OCc2ccc(-c3nc(C#N)c(N4CCC(C(N)=O)CC4)o3)o2)c1	nt	nt	nt	4%	nt	nt
C#Cc1ccc(NC(=O)C2(C)CCN2C(=O)Cc2ccc(C(C)C)cc2)cc1 (configuration not stated)	nt	nt	nt	0%	nt	nt
Cc1ccsc1/C=N/NC(=O)C(O)c1ccccc1 (configuration not stated)	-1%	-9%	4	1%	-4%	0%
CCc1nc2oc(C(=O)c3ccccc3)c(N)c2c2c1COC(C)(C)C2	0%	0%	5	-5%	3%	4%
Cc1cc(C)c2c(=O)cc(C(=O)Nc3sc4c(c3C#N)CCCC4)oc2c1	nt	nt	nt	-1%	nt	nt
CC(C)COC(=O)Cc1c(O)c2ccccc2[nH]c1=O	-1%	-3%	-4	28µM*	7%	-1%
Nc1nn(-c2ccccc2)c(N)c1N=Nc1cccc(F)c1	1%	1.4µM*	-27	0%	?	5%
Cc1occc1C(=O)NN=C1C2CC3CC(C2)CC1C3	0%	3%	-6	-3%	13µM*	-3%
COc1ccc(CCC(=O)NCc2ccc3c(c2)CCN3C(=O)c2ccc(Cl)cc2)cc1	nt	nt	nt	-1%	nt	nt
CN(c1nnc(NC(=O)Nc2ccc(Br)cc2)s1)C1CCCCC1	nt	nt	nt	-1%	nt	nt
Cc1ccc(C)c(NC(=O)CSc2nc(=O)n(Cc3ccccn3)c3c2CCC3)c1	nt	nt	nt	-4%	nt	nt
CC[N+]1(CC)CC2=Cc3c(ccc4ccccc34)CC2C1 (configuration not stated)	0%	-1%	13	25µM*	-4%	-4%
COC(=O)[C@@]1(Cc2ccccc2)[C@@H]2C(=CC(=O)[C@H]2CC(=O)C(=O)N(C)C)CN1C(=O)c1ccccc1	1%	2.8µM*	-7	1%	-18%	-4%
C[C@@H]1CN([C@H](C)CO)C(=O)CCCn2nncc2CO[C@H]1CN(C)CC1CC1	nt	nt	nt	0%	nt	nt
COc1ccc2[nH]c(=O)c(CN(C(=O)NC3CCCCC3)C3CCCCC3)cc2c1	0%	-1%	25	?	-3%	1%
O=C(NCCCN1CCOCC1)c1ccc2c(=O)n(CCc3ccccc3)c(=O)[nH]c2c1	0%	1%	1	?	6%	-1%
CCCCCc1nc(N)c(C#N)c(-c2ccco2)c1CCCC	-1%	6%	-15	25µM*	-2%	3%
Cc1ccc2nc3sc(C(=O)Nc4c(C)[nH]c(=O)[nH]c4=O)c(N)c3cc2c1	0%	4%	-7	-10%	28%	-5%
Cc1c(C#N)c2ncnc(-c3ccccc3)c2n1-c1ccccc1	0%	-3%	-9	35µM*	-7%	3%
CCOC(=O)N1CCN(S(=O)(=O)c2ccc(C(=O)Nc3ccc4c(c3)C(=O)NC4=O)cc2)CC1	0%	-1%	-11	20µM*	-3%	0%
COc1c(C)cc(Br)cc1C(=O)Nc1ccccc1N1CCN(C(=O)c2ccccc2)CC1	0%	nt	-21	18µM*	0%	3%
